PubChem BioAssay (NCATS)
Some of the results follow. Inconclusive results are not listed. The source made the active and inactive calls. The call rests on the fitted dose curve; in most records, active means well fitted curve in the direction sought with a large enough effect; inconclusive means small, poorly fitted or top-dose-only effect, or another doubt; inactive means no such curve, though single readings can be large; an effect the other way counts as inactive or inconclusive.

Biological target: DNA polymerase eta (Homo sapiens) (UniProt Q9Y253)
Sequence (Q9Y253 whole entry, looked up): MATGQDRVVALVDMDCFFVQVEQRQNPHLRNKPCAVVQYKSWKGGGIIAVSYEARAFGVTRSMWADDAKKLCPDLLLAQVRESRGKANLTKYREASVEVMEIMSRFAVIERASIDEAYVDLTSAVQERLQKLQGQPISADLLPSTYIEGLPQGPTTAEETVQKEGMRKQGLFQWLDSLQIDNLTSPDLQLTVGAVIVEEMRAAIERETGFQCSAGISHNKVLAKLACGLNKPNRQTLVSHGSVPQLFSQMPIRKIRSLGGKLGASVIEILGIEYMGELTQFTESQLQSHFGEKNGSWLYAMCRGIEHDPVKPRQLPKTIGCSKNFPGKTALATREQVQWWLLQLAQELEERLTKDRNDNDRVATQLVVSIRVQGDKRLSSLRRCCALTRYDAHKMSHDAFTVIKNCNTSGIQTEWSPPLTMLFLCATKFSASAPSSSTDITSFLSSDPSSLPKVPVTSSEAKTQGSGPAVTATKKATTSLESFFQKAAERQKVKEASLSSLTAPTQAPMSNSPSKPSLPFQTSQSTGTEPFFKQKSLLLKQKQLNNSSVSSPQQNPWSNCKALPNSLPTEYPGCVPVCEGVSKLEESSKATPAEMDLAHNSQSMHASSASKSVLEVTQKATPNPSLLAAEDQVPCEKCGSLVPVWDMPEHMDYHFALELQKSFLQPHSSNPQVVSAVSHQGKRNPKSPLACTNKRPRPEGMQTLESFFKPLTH
Experiment: qHTS for Inhibitors of Polymerase Eta: Confirmatory Assay for Cherry-picked Compounds (AID 720502)
Details: Pol eta primer extension, TAMRA/BHQ fluorescence, 10 min
Procedure, shortened: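 Compounds are preincubated 15 min at room temperature with 10 nM human Pol eta, with buffer-only wells serving as negative control. Adding 50 nM final substrate starts the reaction, and TAMRA fluorescence is read over 10 min.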
Potency means the concentration at half of the fitted maximal effect.

Row | Compound | Potency
1 | COc1ccc(Cl)cc1NC(=O)CCS(=O)(=O)c1ccc(Br)cc1 | 16.9 µM (active)
2 | CCc1ccc2nc3sc(C(=O)Nc4nnc(CC)s4)c(N)c3cc2c1 | 60.1 µM (active)
3 | Cc1c(CC(=O)N2CCN(C(=O)C3COc4ccccc4O3)CC2)c(=O)oc2c(O)c(O)ccc12 (stereo unspecified) | 7.57 µM (active)

Biological target: RecQ-like DNA helicase BLM (Homo sapiens) (UniProt P54132)
Sequence (P54132 whole entry, looked up): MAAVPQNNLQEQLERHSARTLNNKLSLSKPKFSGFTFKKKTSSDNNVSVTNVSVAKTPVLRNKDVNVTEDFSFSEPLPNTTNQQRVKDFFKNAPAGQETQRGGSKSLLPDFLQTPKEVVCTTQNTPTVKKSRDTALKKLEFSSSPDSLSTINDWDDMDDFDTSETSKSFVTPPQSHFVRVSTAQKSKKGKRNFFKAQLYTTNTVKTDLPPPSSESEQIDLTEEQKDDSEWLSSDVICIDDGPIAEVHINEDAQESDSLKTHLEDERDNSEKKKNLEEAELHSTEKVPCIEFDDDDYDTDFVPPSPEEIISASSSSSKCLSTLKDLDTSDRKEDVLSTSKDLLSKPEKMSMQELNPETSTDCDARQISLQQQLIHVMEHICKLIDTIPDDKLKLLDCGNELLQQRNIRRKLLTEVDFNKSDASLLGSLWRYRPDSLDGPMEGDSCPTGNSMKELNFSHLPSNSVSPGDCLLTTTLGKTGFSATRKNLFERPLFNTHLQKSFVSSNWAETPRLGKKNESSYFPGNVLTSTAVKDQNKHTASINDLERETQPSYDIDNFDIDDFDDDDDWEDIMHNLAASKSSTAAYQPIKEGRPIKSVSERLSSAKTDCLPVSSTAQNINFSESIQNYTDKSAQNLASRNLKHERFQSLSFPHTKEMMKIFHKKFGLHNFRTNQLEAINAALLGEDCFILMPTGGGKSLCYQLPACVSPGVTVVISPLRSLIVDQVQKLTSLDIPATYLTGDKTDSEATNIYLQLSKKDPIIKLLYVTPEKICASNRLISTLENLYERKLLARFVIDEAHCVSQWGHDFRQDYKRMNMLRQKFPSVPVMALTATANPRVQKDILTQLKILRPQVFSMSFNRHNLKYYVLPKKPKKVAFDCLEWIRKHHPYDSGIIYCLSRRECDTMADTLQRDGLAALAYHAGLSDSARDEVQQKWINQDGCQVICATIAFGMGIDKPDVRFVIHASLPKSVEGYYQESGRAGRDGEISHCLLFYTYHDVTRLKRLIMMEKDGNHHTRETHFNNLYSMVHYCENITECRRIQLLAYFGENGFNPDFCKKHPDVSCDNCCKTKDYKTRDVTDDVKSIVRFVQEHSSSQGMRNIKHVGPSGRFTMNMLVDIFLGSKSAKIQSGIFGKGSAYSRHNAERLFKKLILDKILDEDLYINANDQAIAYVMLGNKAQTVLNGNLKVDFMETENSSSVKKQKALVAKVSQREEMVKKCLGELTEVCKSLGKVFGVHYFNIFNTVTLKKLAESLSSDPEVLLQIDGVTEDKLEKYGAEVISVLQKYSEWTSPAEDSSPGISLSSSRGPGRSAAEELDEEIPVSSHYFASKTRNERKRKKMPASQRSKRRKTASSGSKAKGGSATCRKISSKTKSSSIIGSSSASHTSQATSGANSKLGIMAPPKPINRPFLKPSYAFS
Experiment: qHTS for Inhibitors of WRN Helicase: BLM Helicase Counterscreen for WRN Inhibitors (AID 720503); further: nearly all actives have a fitted effect of over 60% in size
Details: Recombinant BLM helicase DNA unwinding, red fluorescence; series mostly up to 57.1 µM
Procedure, shortened: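 Steps: compounds added to 1 nM BLM in pH 8.0 Tris buffer with 2 mM MgCl2; 15 min room-temperature incubation; substrates added (100 nM DNA, 2 mM ATP final); discontinuous kinetic fluorescence measurement, reads spaced 15 min.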

Row | Compound | Potency
4 | COc1ccc(Cl)cc1NC(=O)CCS(=O)(=O)c1ccc(Br)cc1 | 4.82 µM (active)
5 | CCc1ccc2nc3sc(C(=O)Nc4nnc(CC)s4)c(N)c3cc2c1 | 10.8 µM (active)
6 | Cc1c(CC(=O)N2CCN(C(=O)C3COc4ccccc4O3)CC2)c(=O)oc2c(O)c(O)ccc12 (stereo unspecified) | 1.52 µM (active)
